For 33 compounds, Potency results are on record in PubChem BioAssay (NCATS).

Assay [1] addresses Luciferin 4-monooxygenase (Photinus pyralis) (UniProt P08659). The assay can be described thus: Biochemical firefly luciferase enzyme assay for NPC (AID 624030). Also: nearly all actives have a fitted effect of over 70% in size. Also: potency is read from the fitted curve at half-maximal effect. A digest of the protocol:
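Counter-screen for direct inhibition of the luciferase enzyme by approved-drug library compounds, run at 10 nM enzyme in 50 mM Tris acetate (final). Luminescence was read within 5 min of enzyme-buffer addition and normalized to PTC124 versus DMSO (0%).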

Assay [2] in a line: S16 Schwann cell viability assay (CellTiter-Glo assay) (AID 624031). Also: series mostly up to about 58 µM; nearly all actives have a fitted effect of over 70% in size. A digest of the protocol: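 This viability control uses native rat S16 Schwann cells grown in DMEM plus 10% FBS. After a 24 h compound treatment at 37 °C, CellTiter-Glo luminescence reports ATP content, scaled against DMSO-treated and cell-free wells.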
(In general: ATP-based viability assays read luminescence as a measure of living cells.)

Assay [3] can be described thus: S16 Schwann cell PMP22 intronic element firefly luciferase assay (AID 624032). Also: nearly all actives have a fitted effect of over 30% in size. Also: potency is read from the fitted curve at half-maximal effect. The essentials:
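Rat S16 Schwann cells stably carrying a PMP22 intronic element-driven Fluc reporter were seeded overnight, then exposed to compounds for 24 h at 37 °C. Luminescence was normalized to PTC124 (positive control) and DMSO (0% activity).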

Assay [4] in a line: S16 Schwann cell PMP22 intronic element beta-lactamase assay (AID 624044; calls by dose curve; also: nearly all actives have a fitted effect of over 15% in size; also: potency is read from the fitted curve at half-maximal effect). A digest of the protocol: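 Rat S16 Schwann cells with beta-Lac driven by a PMP22 intronic element, compound-treated 24 h at 37 °C. LiveBLAzer FRET B/G read: 460 nm normalized to potassium clavulanate vs DMSO; 535 nm FRET as viability; concentration-effect curves classified.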
Assay [5] is described as follows: qHTS assay for small molecule agonists of the antioxidant response element (ARE) signaling pathway (AID 651741; active = well fitted activation curve with a large enough effect in the signal ratio; the % refers to the signal ratio). The essentials:
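Compounds in DMSO are pinned onto HepG2 ARE-bla cells (2,000/well) that were preincubated 5 h; plates stay 16 h at 37 C, then beta-lactamase activity is detected with LiveBLAzer B/G substrate by fluorescence.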
(In general: Quantitative high-throughput screening tests each substance at several concentrations.)

Inconclusive results are not listed. The source made the active and inactive calls. Unless noted, calls follow the shape of the dose curve; as a rule, active = well fitted curve in the direction sought with a large enough effect; inconclusive = small, poorly fitted or top-dose-only effect, or another doubt; inactive = no such curve, though single readings can be large; an effect the other way counts as inactive or inconclusive.

Chain of Luciferin 4-monooxygenase (Photinus pyralis) (P08659 whole entry, looked up): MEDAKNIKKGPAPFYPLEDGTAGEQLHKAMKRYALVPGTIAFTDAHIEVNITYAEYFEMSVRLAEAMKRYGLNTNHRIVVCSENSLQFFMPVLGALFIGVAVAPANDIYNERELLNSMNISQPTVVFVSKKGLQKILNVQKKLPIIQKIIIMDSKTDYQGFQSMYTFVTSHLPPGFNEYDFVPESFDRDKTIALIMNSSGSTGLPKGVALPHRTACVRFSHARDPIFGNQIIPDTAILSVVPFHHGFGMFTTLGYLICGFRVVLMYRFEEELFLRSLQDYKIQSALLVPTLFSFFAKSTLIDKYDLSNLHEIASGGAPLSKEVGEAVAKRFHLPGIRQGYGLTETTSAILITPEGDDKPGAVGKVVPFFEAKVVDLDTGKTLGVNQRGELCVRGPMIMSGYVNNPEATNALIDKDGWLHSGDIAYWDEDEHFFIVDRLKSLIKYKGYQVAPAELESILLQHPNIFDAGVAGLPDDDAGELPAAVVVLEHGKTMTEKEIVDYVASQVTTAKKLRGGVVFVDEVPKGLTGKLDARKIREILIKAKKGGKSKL

As for `COc1ccc(-c2cc(C(F)F)nn2-c2ccc(S(N)(=O)=O)cc2)cc1F`, the Potency entry in assay [1], in assay [2], in assay [3] and in assay [4] was “inactive” throughout.

Take `OC(C#CCN1CCCC1)(c1ccccc1)c1ccccc1`: the Potency entry in assay [1], in assay [2], in assay [3] and in assay [4] was “inactive” each time.

With `CC1(COc2ccc(CC3SC(=O)NC3=O)cc2)CCCCC1` (stereo unspecified), the Potency in assay [1] is 16.1 µM (active). Further, the Potency entry in assay [2], in assay [3] and in assay [4] was “inactive” throughout.

For `Oc1ccc(Cl)cc1Cc1cc(Cl)ccc1O`, the Potency result in assay [1], in assay [2], in assay [3] and in assay [4] was “inactive” each time.

`CN1CCN(C2=Nc3cc(F)ccc3Cc3ccccc32)CC1`: the Potency result in assay [1], in assay [2], in assay [3] and in assay [4] was “inactive” each time.

For `NC1CCN(c2nc3c(cc2F)c(=O)c(C(=O)O)cn3-c2ccc(F)cc2F)C1` (stereo unspecified), the Potency result in assay [1], in assay [2] and in assay [3] was “inactive” throughout.

In the case of `O=S(=O)(O)c1ccc(O)cc1`, the Potency entry in assay [1], in assay [2] and in assay [3] was “inactive” in each case.

In the case of `CCCCCN=C(N)N/N=C/c1c[nH]c2ccc(OC)cc12`, the Potency entry in assay [1], in assay [2], in assay [3] and in assay [4] was “inactive” each time.

For `Clc1cccc(C(c2ccc3nc[nH]c3c2)n2ccnc2)c1` (stereo unspecified), the Potency entry in assay [1], in assay [2], in assay [3] and in assay [4] was “inactive” each time.

Regarding `c1ccc(-c2nc[nH]c2-c2ccccc2)cc1`, the Potency entry in assay [1], in assay [2] and in assay [3] was “inactive” in each case.

On to `CCCCC(CC)COC(=O)c1ccc(N(C)C)cc1` (stereo unspecified), for which the Potency result in assay [1], in assay [2], in assay [3] and in assay [4] was “inactive” throughout.

`COc1ccc(/C=N/NC(=O)c2ccncc2)cc1OC`: the Potency entry in assay [1], in assay [2], in assay [3] and in assay [4] was “inactive” throughout.

In the case of `Nc1ccc(S(=O)(=O)NCc2ccccc2)cc1`, the Potency result in assay [1], in assay [2], in assay [3] and in assay [4] was “inactive” in each case.

For `CCCCc1cc2ccccc2c(OCCN(C)C)n1`, the Potency entry in assay [1], in assay [2], in assay [3] and in assay [4] was “inactive” each time.

Turning to `Nc1ccc(S(=O)(=O)Nc2cnc3ccccc3n2)cc1`, the Potency entry in assay [1], in assay [2], in assay [3] and in assay [4] was “inactive” in each case.

As to `COc1cc(C(=O)NCc2ccc(OCCN(C)C)cc2)cc(OC)c1OC`, the Potency entry in assay [1], in assay [2], in assay [3] and in assay [4] was “inactive” throughout.

Regarding `O=C(O)CCNC(=O)c1ccccc1`, the Potency entry in assay [1], in assay [2] and in assay [3] was “inactive” throughout.

On to `CCCCNc1ccc(C(=O)OCCOCCOCCOCCOCCOCCOCCOCCOCCOC)cc1`, for which the Potency entry in assay [1], in assay [2], in assay [3] and in assay [4] was “inactive” each time.

Consider `C/C=C/C=N/NC(=O)c1ccncc1`, for which the Potency result in assay [1], in assay [2], in assay [3] and in assay [4] was “inactive” throughout.

Regarding `CCN(CC)CCOc1ccc2c(c1)C(=O)c1cc(OCCN(CC)CC)ccc1-2`, the Potency entry in assay [1] and in assay [2] was “inactive” each time. Also, the Potency in assay [3] was 8.09 µM (active).

For `Nc1nc(N)c(-c2ccccc2)s1`, the Potency entry in assay [1], in assay [2], in assay [3] and in assay [4] was “inactive” each time.

In the case of `COc1ccc(C(=O)c2ccccc2O)c(O)c1`, the Potency entry in assay [1], in assay [2], in assay [3] and in assay [4] was “inactive” throughout.

With `CCN(CC)CCNc1ccc(CO)c2sc3ccccc3c(=O)c12`, the Potency result in assay [1] and in assay [2] was “inactive” throughout. Further, the results for the Potency in assay [3] and in assay [4] were 1.61 µM (active) and 11.2 µM (active), respectively.

For the compound `CC(C)Nc1cccnc1N1CCN(C(=O)c2cc3cc(NS(C)(=O)=O)ccc3[nH]2)CC1`, the Potency result in assay [1], in assay [2] and in assay [4] was “inactive” throughout. The Potency in assay [3] was 14.4 µM (active).

In the case of `CC(C)Cc1ccc(CC(=O)O)cc1`, the Potency result in assay [1] and in assay [3] was “inactive” in each case.

For `CCN(CC)CCOC(=O)C1(c2ccccc2)CCCC1`, the Potency entry in assay [1] and in assay [3] was “inactive” each time.

Consider `CCOc1ccc(NC(C)=O)cc1`, for which the Potency entry in assay [1], in assay [2], in assay [3] and in assay [5] was “inactive” throughout.

For the compound `O=C(O)P(=O)(O)O`, the Potency entry in assay [1], in assay [2], in assay [3] and in assay [4] was “inactive” in each case.

In the case of `Cc1c(-c2ccccc2)oc2c(C(=O)OCCN3CCCCC3)cccc2c1=O`, the Potency entry in assay [1], in assay [2] and in assay [4] was “inactive” throughout.

Regarding `CCCN(CCC)S(=O)(=O)c1ccc(C(=O)O)cc1`, the Potency result in assay [1], in assay [2], in assay [3] and in assay [5] was “inactive” throughout.

Consider `C[N+]1(CC2COC(c3ccccc3)(C3CCCCC3)O2)CCCCC1` (stereo unspecified), for which the Potency entry in assay [1], in assay [2] and in assay [4] was “inactive” each time.

Regarding `C[C@@H](O)[C@H]1C(=O)N2C(C(=O)O)=C(S[C@@H]3CN[C@H](CNS(N)(=O)=O)C3)[C@H](C)[C@H]12`, the Potency result in assay [1], in assay [2], in assay [3] and in assay [4] was “inactive” in each case.

In the case of `CCCCCCCCCCCCCCCCO`, the Potency entry in assay [1], in assay [2], in assay [3] and in assay [5] was “inactive” throughout.
